ALR H2O2 inh: inhibitors of human sulfhydryl oxidase ALR; purified ALR, DTT oxidation, H2O2 HRP-luminol luminescence; P55789; actives 3.8% (n = 290,000); AID 485317; inhibition, % (concentration not given with the values);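 active means mean replicate inhibition above about 79%, with every replicate also reaching it, limit read from the data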
Target sequence (P55789 whole entry, looked up): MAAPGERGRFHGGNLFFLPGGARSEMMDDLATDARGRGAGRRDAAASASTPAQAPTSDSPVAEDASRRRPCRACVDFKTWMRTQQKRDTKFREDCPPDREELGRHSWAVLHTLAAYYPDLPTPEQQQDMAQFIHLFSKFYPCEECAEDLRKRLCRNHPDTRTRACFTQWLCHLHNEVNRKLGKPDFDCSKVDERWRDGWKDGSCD
ABHD5-PLIN5 inh: inhibitors of human ABHD5-perilipin-5 interaction; actives 0.78% (n = 360,000); AID 602281; Q00G26+Q8WTS1; inhibition, % at 4 µM; Split G. princeps luciferase complementation, luminescence, 4 h;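 active means inhibition above the mean inhibition across every tested compound plus 3 SD, cut at about 22% in these data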;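 further: 0% = DMSO only wells and the 100% control is not disclosed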
PRMT1 FP inh: PRMT1 (human) inhibition, primary screen | recombinant PRMT1, activity-based probe fluorescence polarization | inhibition, % at 2.79 µM | actives 1.3% (n = 370,000) | AID 652257;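 active means inhibition above about 21% made by adding two undisclosed values, limit read from the data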
Rtt109 HAT inh: inhibitors of Candida albicans Rtt109/Vps75 histone acetyltransferase | Q5AAJ8 | purified Rtt109/Vps75, ThioGlo CoA-SH fluorescence, 4 h | inhibition, % at 34.9 µM | actives 0.16% (n = 330,000) | AID 540336;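 active means inhibition of at least 50% in every replicate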
Target sequence (Q5AAJ8 whole entry, looked up): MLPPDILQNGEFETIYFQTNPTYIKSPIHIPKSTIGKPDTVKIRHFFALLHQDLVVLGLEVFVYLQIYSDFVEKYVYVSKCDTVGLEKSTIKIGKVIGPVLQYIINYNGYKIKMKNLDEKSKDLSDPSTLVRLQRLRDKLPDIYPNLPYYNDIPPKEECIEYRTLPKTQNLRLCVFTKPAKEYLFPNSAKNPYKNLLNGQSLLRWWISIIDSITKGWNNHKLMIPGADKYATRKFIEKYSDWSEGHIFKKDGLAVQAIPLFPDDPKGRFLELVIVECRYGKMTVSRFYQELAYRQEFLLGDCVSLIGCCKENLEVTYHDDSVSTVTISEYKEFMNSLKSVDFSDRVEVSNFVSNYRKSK
LANA-H2A inh: blocks KSHV LANA binding to histone H2A/H2B; cell-free LANA-H2A/H2B peptide, fluorescence polarization; inhibition, % (concentration not given with the values); actives 0.6% (n = 320,000); AID 2629; in the data active means inhibition mostly above about 10%, no sharp cut-off; inactive means mostly below about 6.7%
rCAG RNA binder: r(CAG) repeat RNA binding; TO-PRO-1 dye displacement fluorescence; inhibition, % at 3 µM; actives 1.3% (n = 370,000); AID 651821;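 active means inhibition above the plate cutoff, the mean of all test compounds on that plate plus 3 SD, cut at about 35% in these data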;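 further: 0% = DMSO alone and 100% = 100 µM mitoxantrone as full dye displacement; higher means more dye released from RNA so lower well fluorescence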
rCAG binder conf: r(CAG) RNA repeat binding, confirmation. shares compounds with rCAG RNA binder. TO-PRO-1 dye displacement fluorescence. inhibition, % at 3 µM. actives 70% (n = 4,300). AID 652065;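 active means inhibition above a per-plate cutoff, the mean inhibition of sample wells plus 3 SD, cut at about 35% in these data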;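 further: loss of TO-PRO-1 fluorescence as compound displaces dye from 1x1 AA loop RNA; 0% = DMSO only wells and 100% = 100 µM mitoxantrone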
dCAG dye counter: counter-screen for rCAG RNA binders: DNA CAG dye complex inhibitors | shares compounds with rCAG RNA binder | d(CAG) DNA oligo TO-PRO-1 dye displacement, fluorescence | inhibition, % at 3 µM | actives 94% (n = 4,300) | AID 652068;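 active means inhibition above its plate's cutoff, the mean test-well inhibition plus 3 SD, cut at about 4.8% in these data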;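 further: 0% = DNA dye mix with DMSO and 100% = 100 µM mitoxantrone; hits displace the dye from DNA and so lower well fluorescence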
DNA CAG DR: disrupts DNA CAG TO-PRO-1 complex in dose response | shares compounds with rCAG RNA binder | DNA CAG/GTC duplex TO-PRO-1 dye displacement fluorescence | IC50, µM | actives 20% (n = 250) | AID 686960; in the data active means IC50 below about 10 µM
Starred values were filed as active, the others as inactive. In the library only some 5.9% were active in any assay of this set; here they are far more common.

Results for O=C(c1cc(C(=O)N2CCOCC2)c2nc3ccccc3n2c1)c1cc(Cl)cc(Cl)c1O ?
ALR H2O2 inh: 3; ABHD5-PLIN5 inh: 5; PRMT1 FP inh: 2; Rtt109 HAT inh: 5; LANA-H2A inh: -5; rCAG RNA binder: 46*; rCAG binder conf: 44*; dCAG dye counter: 12*

How did Cc1nc(NS(=O)(=O)c2ccc(Cl)s2)c2c3c(sc2n1)CCCC3 do in these assays?
ALR H2O2 inh: 2; ABHD5-PLIN5 inh: -3; PRMT1 FP inh: 6; Rtt109 HAT inh: 8; LANA-H2A inh: 3; rCAG RNA binder: 78*; rCAG binder conf: 55*; dCAG dye counter: 19*

How did O=[N+]([O-])c1cc(S(=O)(=O)Nc2ccccc2)ccc1N1CCN(c2ccc(O)cc2)CC1 do in these assays?
ABHD5-PLIN5 inh: 14; PRMT1 FP inh: 8; Rtt109 HAT inh: 2; rCAG RNA binder: 9

Results for N#Cc1c(-c2ccc(F)cc2)cc(-c2ccccc2)nc1SCC(=O)NCC(=O)O ?
ALR H2O2 inh: 3; ABHD5-PLIN5 inh: -5; PRMT1 FP inh: 12; Rtt109 HAT inh: 6; LANA-H2A inh: -6; rCAG RNA binder: 23

What do the screens show for `O=C(NCCN1CCC(Cc2ccccc2)CC1)C1CCCN(S(=O)(=O)c2cccs2)C1` (stereo not drawn)?
PRMT1 FP inh: -4; rCAG RNA binder: 1

How did COCCCn1c(=S)[nH]c(C)c(C)c1=O do in these assays?
ALR H2O2 inh: 28; ABHD5-PLIN5 inh: 4; PRMT1 FP inh: -2; Rtt109 HAT inh: 1; LANA-H2A inh: -2; rCAG RNA binder: -1

How did Cc1ccc(C2=[N+]([O-])C3(CCCCC/C3=N\NC(N)=O)N(O)C2(C)C)o1 (stereo not drawn) do in these assays?
ALR H2O2 inh: 4; ABHD5-PLIN5 inh: 10; PRMT1 FP inh: 1; Rtt109 HAT inh: 0; LANA-H2A inh: -1; rCAG RNA binder: -1

What do the screens show for `O=C(c1ccc(N2CCCCC2)c([N+](=O)[O-])c1)N1CCOCC1`?
ALR H2O2 inh: -10; ABHD5-PLIN5 inh: 0; PRMT1 FP inh: -2; Rtt109 HAT inh: 8; LANA-H2A inh: -4; rCAG RNA binder: -2

Results for COc1ccc(CN(C)S(=O)(=O)c2nnc(NC(=O)c3cccc(OC)c3)s2)cc1 ?
ALR H2O2 inh: 2; ABHD5-PLIN5 inh: -4; PRMT1 FP inh: -3; Rtt109 HAT inh: -11; LANA-H2A inh: -2; rCAG RNA binder: 67*; rCAG binder conf: 58*; dCAG dye counter: 23*

How did COc1ccc(C2=NN(c3ccccc3)C(c3cn(CCC(=O)O)nc3-c3ccccc3)C2)cc1 (stereo not drawn) do in these assays?
ALR H2O2 inh: 94*; ABHD5-PLIN5 inh: 2; PRMT1 FP inh: -3; Rtt109 HAT inh: -5; LANA-H2A inh: 9; rCAG RNA binder: 39*; rCAG binder conf: 46*; dCAG dye counter: 12*

How did Brc1ccc(-c2nn3c(-c4ccccc4)nnc3s2)o1 do in these assays?
PRMT1 FP inh: 2; rCAG RNA binder: 8

What do the screens show for `Cc1cccc2sc(NNC(=O)c3ccc(S(=O)(=O)N4CC(C)CC(C)C4)cc3)nc12` (stereo not drawn)?
ALR H2O2 inh: 0; ABHD5-PLIN5 inh: 38*; PRMT1 FP inh: 2; Rtt109 HAT inh: 3; LANA-H2A inh: -1; rCAG RNA binder: 66*; rCAG binder conf: 63*; dCAG dye counter: 30*

How did O=C(CCN1C(=O)/C(=C/C=C/c2ccccc2)SC1=S)Nc1nc2ccccc2s1 do in these assays?
ALR H2O2 inh: -2; ABHD5-PLIN5 inh: 5; PRMT1 FP inh: -1; Rtt109 HAT inh: -4; LANA-H2A inh: 11; rCAG RNA binder: 10

How did CSc1ccc(Oc2cccc3c2S(=O)(=O)N(C2CC2)C[C@@H](COCc2ccccc2)O3)cc1C do in these assays?
PRMT1 FP inh: 0; rCAG RNA binder: 8

Results for Cc1cc(NS(=O)(=O)c2ccc(NC(=O)COc3ccc(Cl)cc3Cl)cc2)no1 ?
ALR H2O2 inh: 7; ABHD5-PLIN5 inh: -2; PRMT1 FP inh: 1; Rtt109 HAT inh: 17; LANA-H2A inh: 1; rCAG RNA binder: 55*; rCAG binder conf: 42*; dCAG dye counter: 12*

How did O=S(=O)(Nc1nc2ccccc2nc1N1CCN(c2ccccn2)CC1)c1ccc(Cl)cc1 do in these assays?
ABHD5-PLIN5 inh: 5; PRMT1 FP inh: 11; Rtt109 HAT inh: 12; rCAG RNA binder: 54*; rCAG binder conf: 64*; dCAG dye counter: 31*

Results for O=C(Nc1ccccc1C(=O)O)c1cc(S(=O)(=O)Nc2cccc(F)c2)ccc1Cl ?
ALR H2O2 inh: 52; ABHD5-PLIN5 inh: -4; PRMT1 FP inh: -8; Rtt109 HAT inh: 6; LANA-H2A inh: -6; rCAG RNA binder: 45*; rCAG binder conf: 30; dCAG dye counter: 9.3*

How did CC(C)(C)c1ccc(-c2nnc3n2N=C(c2ccc4ccccc4c2)CS3)cc1 do in these assays?
PRMT1 FP inh: 6; rCAG RNA binder: 7

Results for CCCOc1ccc(C(=O)NNC(=S)NC(=O)c2ccccc2[N+](=O)[O-])cc1 ?
ALR H2O2 inh: 21; ABHD5-PLIN5 inh: 20; PRMT1 FP inh: -6; Rtt109 HAT inh: 0; LANA-H2A inh: -2; rCAG RNA binder: 36*; rCAG binder conf: 20; dCAG dye counter: 7.0*

How did O=C(Nc1ccc(C(=O)O)cc1)/C(=C\c1ccc([N+](=O)[O-])cc1)NC(=O)c1ccc(Br)cc1 do in these assays?
ALR H2O2 inh: -12; ABHD5-PLIN5 inh: -1; PRMT1 FP inh: 1; Rtt109 HAT inh: 2; LANA-H2A inh: 2; rCAG RNA binder: 44*; rCAG binder conf: 26; dCAG dye counter: 7.0*

Results for Cc1ccc(CNC(=O)C2CC(c3ccccc3C(F)(F)F)=NO2)o1 (stereo not drawn) ?
ABHD5-PLIN5 inh: 3; PRMT1 FP inh: 8; Rtt109 HAT inh: 1; LANA-H2A inh: -3; rCAG RNA binder: 38*; rCAG binder conf: 5; dCAG dye counter: 3

What do the screens show for `CC(C)(C)NC(=O)C(C1CC1)n1c(=O)c(-c2cc3ccccc3[nH]2)nc2ccccc21` (stereo not drawn)?
ABHD5-PLIN5 inh: -13; PRMT1 FP inh: -5; rCAG RNA binder: 11

How did CC(=O)CC[C@@H]1CC[C@]2(CCCN(C(=O)c3ccno3)C2)O1 do in these assays?
PRMT1 FP inh: 0; rCAG RNA binder: 6

What do the screens show for `CCCCNC(=O)C[C@H]1C[C@@]2(C(=O)OC)C(=C[C@H](COCc3ccccc3)O[C@@H]2C)N(Cc2cccc3ccccc23)C1=O`?
PRMT1 FP inh: -2; rCAG RNA binder: 9

Results for CCOC(=O)c1ccc(N2NC(=O)/C(=C/c3ccc(OC(=O)c4ccco4)c(OC)c3)C2=O)cc1 ?
ALR H2O2 inh: 37; PRMT1 FP inh: 12; LANA-H2A inh: 3; rCAG RNA binder: 84*; rCAG binder conf: 90*; dCAG dye counter: 66*
